The source of these data is PubChem BioAssay.

This assay in a line: calcein-AM signal in unstimulated myeloma cells – cell-based, calcein-AM fluorescence, 48 h, PK04 Diversity Set, profiling panel (AID 1166).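 Note: cells grown under basal conditions without added stimulus; test concentration not given here.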 To be noted: RPMI8226 myeloma viability, higher = more signal.
In the case of `CCOC(=O)C1=CC[C@@H](c2cc(Cl)ccc2Cl)N(S(=O)(=O)c2ccc(C)cc2)[C@H]1c1ccc(OC)cc1`, the z-score was 0.199.

On to `CC=CC(O)C1C=CC2C(=O)N(C)C(=O)C2N1N1CCCCC1` (stereo unspecified), for which the z-score was -0.922.

For `C=C(C(=O)CC[C@H](OC(C)=O)c1cccc(OCCO)c1)C(C)C`, the z-score is -0.814.

Regarding `CC(C)C(=C=CC[C@H](O)c1ccc(OCCO)cc1)C[C@H](O)c1cc(Cl)cc(Cl)c1O`, the z-score was -3.74.

With `COc1ccc(C#Cc2ccc3c(c2)[C@]2(C(=O)N3)[C@H](C(=O)N3CCc4cc(OC)c(OC)cc4C3)[C@H]3C(=O)O[C@H](c4ccccc4)[C@H](c4ccccc4)N3[C@@H]2c2ccc(O)cc2)cc1`, the z-score is -0.293.

In the case of `CN1C(=O)[C@@]2(CCS(=O)(=O)c3ccccc3)N=C(c3ccc(OCCCO)cc3)O[C@H]2c2ccccc21`, the z-score was -0.517.

On to `CC[C@H]1C2=C3C(CC[C@H]4C(OCc5ccc(F)cc5C(F)(F)F)OC[C@](C)([C@@H]34)N(C(=O)OC(C)(C)C)C2)C2COC(=O)OCC21` (stereo partly specified), for which the z-score is -4.68.

Take `Cc1ccc(S[C@]2(C(=O)NCc3ccccc3)CC(=O)N(C(C)C)[C@@H]2c2ccc(CO)cc2I)cc1`: the z-score was -3.15.

In the case of `Cc1ccc(C(C)CC(O)C2C=CC3C(=O)N(c4ccccc4)C(=O)C3N2Nc2ccc(C(C)C)cc2)o1` (stereo unspecified), the z-score is -1.19.

Consider `COCCOC(=O)N1C(=O)[C@@]2(c3cc(C#Cc4ccc(OC)cc4)ccc31)[C@H](C(=O)NC[C@H](O)c1ccccc1)[C@H]1C(=O)O[C@H](c3ccccc3)[C@H](c3ccccc3)N1[C@@H]2c1ccc(O)cc1`, for which the z-score was -2.34.

On to `COCCOC(=O)N1C(=O)[C@@]2(c3cc(C#CC4(O)CCCCCC4)ccc31)[C@H](C(N)=O)[C@H]1C(=O)O[C@H](c3ccccc3)[C@H](c3ccccc3)N1[C@@H]2c1ccc(O)cc1`, for which the z-score was -3.95.

For the compound `CC1CC/C=C\[C@H]2OC34C=CCN(C(C)C)C(=O)[C@H]3N(CCCCCO)C(=O)[C@@H]4C2C(=O)O1` (stereo partly specified), the z-score is -1.4.

Consider `CCOC(=O)C1=CC[C@@H](c2ccccc2)N(S(=O)(=O)c2ccc(C)cc2)C1`, for which the z-score is -1.62.

For the compound `CCN(CC)c1ccc(N2CC=CC34O[C@@H]5/C=C\CCC(C)OC(=O)C5[C@H]3C(=O)N(CCO)[C@@H]4C2=O)cc1` (stereo partly specified), the z-score was -0.597.

On to `C=CCOC(=O)[C@H]1[C@@H]2C(=O)O[C@@H](c3ccccc3)[C@@H](c3ccccc3)N2[C@@H](c2ccc(OCCOC(=O)[C@H]3C[C@H]4C(=O)N[C@@H](CCCC[N+](C)(C)C)C(=O)N4[C@H]3c3cccc(OCCO)c3)cc2)[C@]12C(=O)Nc1ccc(I)cc12`, for which the z-score is 0.532.

Turning to `O=C1C[C@@](C(=O)NCC(F)(F)F)(c2ccc([N+](=O)[O-])cc2)[C@@H](c2ccc(CO)cc2)N1C1CCCCC1`, the z-score was 0.258.
